Assay results: PubChem BioAssay AID1117361 (Southern Research Institute, 2015)
Hit rate of the full screen: of about 3,600 compounds, about 900 (25%) were called active. The list is a sample of the results. Results with a measured potency or affinity are listed apart. A number with no mark means an inactive call. The rule behind the calls is not given here.

target: Protein Tat (Human immunodeficiency virus type 1 group M subtype B (isolate HXB2)) (UniProt P04608); assay: inhibitors of Tat binding to TAR RNA, dose response, counter-screen for Vif-APOBEC3G degradation inhibitor project, biochemical, fluorescence polarization, FAM-labeled TAR RNA (AID 1117361); conditions: outcome: dose series up to 100 µM unless noted; series mostly up to 100 µM; inhibition: at the top concentration

Question: For `N=c1ccn(Cc2ccc(Cl)cc2)cc1`, which “inhibition” value is on record?
Answer: 4.73%

Question: With `C=CCc1c(C)nc(C)nc1N/N=C/c1ccc(F)cc1` as the molecule, how does the “inhibition” value read?
Answer: 1.36%

Question: How did the “inhibition” value turn out when `COCCNC(=S)c1ccc(OC)cc1` was run?
Answer: 6.08%

Question: `CCN(CC)S(=O)(=O)c1ccc(C(=O)NCc2n[nH]c(=S)n2-c2ccccc2OC)cc1` was tested. Which outcome did it give?
Answer: inactive

Question: How did the “inhibition” value turn out when `Cc1ccc(N=Cc2nc(-c3ccco3)oc2O)cc1` was run?
Answer: 10.1%

Question: How did the outcome turn out when `Clc1ccc2nc3ccccn3c2c1` was run?
Answer: inactive

Question: Which “inhibition” value does the source give for `O=C(NC1CCCCC1)n1c(=O)oc2cc(S(=O)(=O)N3CCCCC3)ccc21` here?
Answer: 3.38%

Question: With `CC(C)Cn1c(N)c(C(=O)NCc2cccs2)c2nc3ccccc3nc21` as the molecule, how does the outcome read?
Answer: inactive

Question: `COC(=O)c1ccc(-n2nnnc2SCC(=O)Nc2cc(OC)ccc2OC)cc1` was tested. Which “inhibition” value did it give?
Answer: 9.55%

Question: How did the “inhibition” value turn out when `CCOC(=O)N1CCC(N2Cc3cccc(C(=O)Nc4cc(F)ccc4F)c3C2=O)CC1` was run?
Answer: 4.73%

Question: `CC1(C)CC(=O)C=C(Nc2ccccc2NC(=O)c2cnccn2)C1` was tested. Which “inhibition” value did it give?
Answer: 19.6%

Question: Which outcome does the source give for `CCC(C)NS(=O)(=O)c1ccc(NS(=O)(=O)c2ccc(F)cc2)cc1` (stereo not given) here?
Answer: inactive

Question: For `O=C(CCc1c[nH]c2ccccc12)N1CCN(c2ccc(O)cc2)CC1`, which outcome is on record?
Answer: inactive

Question: How did the outcome turn out when `CC(C)CN1C(=O)c2ccc(C(=O)Nc3ccc(O)cc3C(=O)O)cc2C1=O` was run?
Answer: inactive

Question: With `COC(=O)c1c(NC(=O)CC2NCCNC2=O)sc2c1CCCC2` (stereo not given) as the molecule, how does the outcome read?
Answer: inactive

Question: `Cc1nn(CC(=O)Nc2ccccn2)c(C)c1Br` was tested. Which outcome did it give?
Answer: inactive

Question: How did the “inhibition” value turn out when `CCOCCCNC(=O)C1CCN(S(=O)(=O)CC)CC1` was run?
Answer: 3.67%

Question: Which “inhibition” value does the source give for `CCOC(=O)C(C)N1C(=O)S/C(=C\c2ccc(-c3ccccc3C(=O)O)o2)C1=O` (stereo not given) here?
Answer: 28.4%

Question: `COc1cc(C(=O)Nc2cccc(-c3nc4ncccc4o3)c2C)cc(OC)c1OC` was tested. Which “inhibition” value did it give?
Answer: 4.73%

Question: With `CCC1(C(N)=O)CC2C=CC1C2` (stereo not given) as the molecule, how does the outcome read?
Answer: inactive

Question: With `CCOC(=O)C(C)Sc1nnc2n1C(C)(C)Cc1ccccc1-2` (stereo not given) as the molecule, how does the “inhibition” value read?
Answer: 0.68%

Question: `O=S1(=O)CCC(N2CCOCC2)C1` (stereo not given) was tested. Which “inhibition” value did it give?
Answer: 2.7%

Question: `CCOC(=O)/C=C1\SC(C)C(=O)N1CC(=O)N(CCC#N)c1ccccc1` (stereo not given) was tested. Which outcome did it give?
Answer: inactive

Question: With `COc1ccc(C2=NO[C@@H]3C(=O)N(c4ccc(C)cc4C)C(=O)[C@H]23)cc1OC` as the molecule, how does the “inhibition” value read?
Answer: 12.3%

Question: `COc1ccc(OC)c(-n2cnnn2)c1` was tested. Which “inhibition” value did it give?
Answer: 7.43%

Question: `CC(C)(C)NC(=O)C1N(c2cccnc2)C(=O)C2C(C(=O)Nc3ccccc3F)C3(C)C=CC21O3` (stereo not given) was tested. Which “inhibition” value did it give?
Answer: 16.2%

Question: Which outcome does the source give for `COc1ccc(OC)c(NC(=O)CSc2nnc(C)n2Cc2ccccc2)c1` here?
Answer: inactive

Question: With `Cc1cc(SCC(=O)NCCCN2CCCC2=O)nc2ccccc12` as the molecule, how does the outcome read?
Answer: inactive

Question: With `O=C(NCCN1CCOCC1)c1cc(-c2ccc(Br)cc2)on1` as the molecule, how does the “inhibition” value read?
Answer: 0.68%

Question: How did the “inhibition” value turn out when `CCc1nc(SCC(=O)Nc2ccc(C(=O)O)cc2)n[nH]1` was run?
Answer: 0.68%

Question: `S=c1[nH]nc(COc2ccc(Cl)cc2)o1` was tested. Which “inhibition” value did it give?
Answer: 12.4%

Question: With `O=C(NNc1cc(Cl)cc(Cl)c1)c1c(F)cccc1Cl` as the molecule, how does the outcome read?
Answer: inactive

Question: `S=c1nc(-c2ccc(Br)cc2)oc2c1CCCC2` was tested. Which “inhibition” value did it give?
Answer: 13%

Question: For `CCOC(=O)N1CCN(CC(=O)c2ccc3c(c2)CCN3C(C)=O)CC1`, which “inhibition” value is on record?
Answer: 10.1%

Question: With `Cc1ccc(Cc2cnc(NC(=O)/C(C#N)=C/c3ccc(-c4ccc([N+](=O)[O-])cc4)o3)s2)cc1` as the molecule, how does the “inhibition” value read?
Answer: 10.8%

Question: With `CC(OC(=O)c1ccc([N+](=O)[O-])o1)C(=O)NC1CCCCC1C` (stereo not given) as the molecule, how does the “inhibition” value read?
Answer: 7.42%

Question: With `COc1cc(O)oc1C=Nc1ccccc1` as the molecule, how does the “inhibition” value read?
Answer: 8.78%

Question: `CCOc1ccccc1C1CC(=O)NC(SCC)=C1C#N` (stereo not given) was tested. Which “inhibition” value did it give?
Answer: 10.8%

Question: How did the outcome turn out when `O=S(=O)(Nc1ccc(Cc2ccncc2)cc1)c1ccc(Br)cc1` was run?
Answer: inactive

Question: `COc1ccc(N(CC(=O)NCCC2=CCCCC2)S(=O)(=O)c2ccccc2)cc1` was tested. Which “inhibition” value did it give?
Answer: 11.6%

Question: With `O=C1CC(c2ccco2)CC(O)=C1C=NCC1CCNCC1` (stereo not given) as the molecule, how does the outcome read?
Answer: inactive

Question: For `CCCN(CC(=O)Nc1ccccc1C)C(=O)COC(=O)c1cnc(C)cn1`, which outcome is on record?
Answer: inactive

Question: Which “inhibition” value does the source give for `CC(C)(C)NC(=O)CSc1nnc(-c2ccncc2)n1Cc1ccccc1` here?
Answer: 6.76%

Question: How did the outcome turn out when `CCOC(=O)Cn1c(=O)oc2cc(S(=O)(=O)NC3CCCc4ccccc43)ccc21` (stereo not given) was run?
Answer: inactive

Question: Which “inhibition” value does the source give for `CCn1c(SC(C)C(=O)NC2CCCc3ccccc32)nnc1-c1cccs1` (stereo not given) here?
Answer: 3.38%

Question: For `c1ccc2c(c1)ccc1nnc(SCc3ccc4c(c3)OCO4)n12`, which “inhibition” value is on record?
Answer: 12.2%

Question: For `CCC(c1ccc(O)c(O)c1)C(CC)c1ccc(O)c(O)c1` (stereo not given), which “inhibition” value is on record?
Answer: 3.01%

Question: `CSc1ccc(CN(C)CC(=O)NC(=O)NCCC2=CCCCC2)cc1` was tested. Which outcome did it give?
Answer: inactive

Question: `COc1cc(/C=N/N=C(N)N)ccc1OCc1ccc(Cl)cc1` was tested. Which outcome did it give?
Answer: inactive

Question: How did the “inhibition” value turn out when `CSc1cccc(-n2cc(-c3ccc4c(c3)OCO4)[nH]c2=O)c1` was run?
Answer: 3.41%

Question: With `CSCC[C@@H](Nc1nc(-c2ccccc2)nc2c1oc1ccccc12)C(=O)O` as the molecule, how does the “inhibition” value read?
Answer: 4.09%

Question: With `CN1CCN(C(=O)C2CCN(S(=O)(=O)c3cnc[nH]3)CC2)CC1` as the molecule, how does the “inhibition” value read?
Answer: 8.19%

Question: How did the outcome turn out when `COCCCNC(=O)c1cc(OC)c(OC)c(OC)c1` was run?
Answer: inactive

Question: Which “inhibition” value does the source give for `C/C=C/c1ccc(OCC(=O)N2CCc3cc(OC)c(OC)cc3C2)c(OC)c1` here?
Answer: 1.65%

Question: Which “inhibition” value does the source give for `Cc1nn(-c2ccccc2)cc1/C=N/O` here?
Answer: 12.2%
